Bioassay records as filed in PubChem BioAssay.
An excerpt weighted towards active compounds, which were near 2.1% of everything screened.
aSyn yeast inh: qHTS of alpha-syn Inhibitors; Yeast expressing alpha-synuclein, growth rescue, BacTiter-Glo, 24 h; AID 652106, 2013; Potency, µM (series often up to 46.1 µM), for inactives: top-dose growth rescue (activation), most hits filed as activators; actives 0.14% (n = 370,000); also: % of control where 0% means no effect; nearly all actives have a fitted effect of over 65% in size
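Galactose-induced alpha-syn yeast (OD600=0.02, raffinose-pregrown) + pinned cpd, 24 hr, 30 deg C; growth by BacTiter-Glo luminescence. Growth restoration scores as activation.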
TDP-43 yeast inh: qHTS of TDP-43 Inhibitors; AID 652104, 2013; TDP-43 expressing yeast growth rescue, BacTiter-Glo, 24 h; Potency, µM (top dose mostly 46.1 µM), for inactives: at the top dose growth rescue (activation), usual class: activators; actives 1.8% (n = 410,000); also: % of control where 0% means no effect; nearly all actives have a fitted effect of over 50% in size
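Yeast expressing TDP-43 (pregrown in raffinose, seeded at OD600=0.02 in galactose medium) exposed to compounds 24 hr at 30 deg C. Growth read by BacTiter-Glo luminescence; rescue of toxicity appears as increased signal.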
FUS suppressor: qHTS for Suppressors of FUS Proteinopathy: Primary screen using FUS-linked yeast assay; S. cerevisiae FUS-expressing, growth rescue, OD600, 24 h; Potency, µM (titrated, usually from 76.6 µM), hits mostly activators; actives 0.24% (n = 390,000);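 also: plate controls were DMSO vehicle for no effect and reference control for full effect; nearly all actives have a fitted effect of over 55% in size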
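Yeast FUS proteinopathy model; galactose-induced FUS (2%), starting OD 0.005. Cpds in dilution series, 24hr, 30C, 99% humidity. Abs 600 nm growth. Pos ctrl CP55940 (top 92uM final); neg ctrl DMSO.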
Abeta rescue: qHTS for compounds that reverse cellular toxicity of Amyloid beta (A-beta) peptide in yeast: Primary Screen; Potency, µM (highest dose often 46.1 µM), most hits filed as activators; AID 1347071, 2019; actives 0.063% (n = 410,000); yeast expressing A-beta42, growth rescue, OD600, 48 h; response scale: 0% DMSO, 100% iron-clioquinol control; also: nearly all actives have a fitted effect of over 55% in size
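Yeast growth medium received pinned compounds, then yeast cells expressing toxic A-beta were added; plates incubated at 30 C for 48 hr. Growth read as absorbance at 600 nm, normalized to DMSO and equimolar FeCl3 plus clioquinol controls.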
Starred values were filed as active, the others as inactive; i = inactive; ? = inconclusive; . = no result shown; [ ] = remark or other dose. Calls follow the shape of the dose curve; as a rule, active = well fitted curve in the direction sought with a large enough effect; inconclusive = small, poorly fitted or top-dose-only effect, or another doubt; inactive = no such curve, though single readings can be large; an effect the other way counts as inactive or inconclusive. Potency is read from the fitted curve at half-maximal effect.

SMILES	aSyn yeast inh	TDP-43 yeast inh	FUS suppressor	Abeta rescue
CCOC(=O)c1cccc(N/C=C/C(=O)c2ccc(OC)c(OC)c2)c1	14µM*	?	i	i
CCCC(=O)N1CCC1(C)C(=O)NS(=O)(=O)c1ccc(OC)cc1 (stereo unspecified)	-12%	-5%	i	i
COc1ccc(/C=N/N=C2/NC(=O)C(CC(=O)O)S2)cc1OCc1ccc(Cl)cc1Cl (stereo unspecified)	7%	12%	?	i
COCCCNC(=S)NNC(=S)NCCCOC	-5%	-22%	i	i
CC1=C(C(=O)Nc2cc(Cl)ccc2C)C2(CCCCC2)OC1=O	.	35µM*	i	i
COc1ccc(C(=O)/C=C/c2ccc3c(c2)OCCO3)cc1	0%	20µM*	i	i
COc1ccc(-c2cc(C(F)(F)F)nc(SCC(=O)N(C)Cc3cn(C)nc3C)n2)cc1OC	-2%	4%	.	i
COc1ccc2nc(N3CCN(C(=O)C4COc5ccccc5O4)CC3)sc2c1 (stereo unspecified)	21%	?	i	i
O=C(NC(=S)Nc1ccccc1N1CCCCC1)c1ccc(F)cc1Cl	-1%	20%	.	i
Cn1nnc(NC(=S)NC(=O)c2cccc3ccccc23)n1	-9%	9%	i	11µM*
Cc1nn(CC(=O)Nc2ccc(Cl)cc2Cl)c(=O)c2ccccc12	-4%	2%	i	i
C[C@H](c1ccccc1)N1C[C@@H](COCc2ccccc2)Oc2cc(N3CC[C@@H](O)C3)ccc2S1(=O)=O	0%	28µM*	i	i
CCC(C)NC(=O)CSc1c2c(nc3cc(Cl)ccc13)CCCC2 (stereo unspecified)	.	0%	i	i
COC(=O)N/N=C/c1cc(Br)ccc1O	3%	-5%	i	i
CC(=O)Nc1nc2ccc(Br)cc2s1	-18%	13µM*	i	i
O=C(c1ccco1)N1CCN(c2nc3c(F)cc(F)cc3s2)CC1	.	?	i	i
CCN(CC)CCOc1ccc2c(c1)C(=NO)c1cc(OCCN(CC)CC)ccc1-2	-2%	-16%	i	i
COCCn1c(C)cc(C(=O)COC(=O)c2ccc([N+](=O)[O-])o2)c1C	9%	?	i	i
Cc1ccc(-c2cn(-c3ccccc3F)c(=S)[nH]2)cc1	-6%	16%	i	?
COc1ccc(Cl)cc1NC(=O)COC(=O)c1c(-c2ccccc2)noc1C	18%	13µM*	i	?
COCCCNC(=O)c1cc(-c2ccc(OC)cc2)nc2n[nH]c(-c3ccc(Cl)cc3)c12	.	23%	i	i
CCOc1ccc(-c2n[nH]c(C)c2Oc2ccccc2OC)c(O)c1	-8%	-5%	i	i
Cc1cc(C)c(C)c(S(=O)(=O)N2CCN(c3ccc(O)cc3)CC2)c1C	16µM*	?	i	i
Fc1ccc(CSc2nnc(-c3ccncc3)o2)cc1	0%	13µM*	i	i
COc1ccc2cc3cc(C(=O)NCCN4CCN(Cc5ccccc5)CC4)oc3nc2c1	-1%	9%	i	i
SMILES	aSyn yeast inh	TDP-43 yeast inh	FUS suppressor	Abeta rescue
OCc1ccc(-c2nn(Cc3ccccc3)c3ccccc23)o1	4µM*	4%	i	i
CCc1nnc(NC(=O)[C@@H](NC(=O)c2ccc(C(C)(C)C)cc2)C(C)C)s1	11%	-17%	28µM*	i
CC1CCN(c2nc3ccc(C(=O)O)cc3s2)CC1	-11%	4µM*	.	i
N#Cc1c(-c2ccccc2)nc(N2CCCCCC2)[nH]c1=O	1%	-17%	i	i
COc1ccc(C(=O)/C=C/C(=O)N(CC(=O)NC2CCCCC2)Cc2cccs2)c(O)c1	2%	20µM*	?	i
Cc1cc(C)cc(Nc2ncc3c(n2)CC(c2ccco2)CC3=O)c1 (stereo unspecified)	-16%	16µM*	?	i
Cc1ccc(-c2cc3nc(-c4ccccc4)cc(N4CCC5(CC4)OCCO5)n3n2)cc1	-12%	?	i	i
COc1ccc(CNC(=O)N2CCN(S(=O)(=O)c3ccccc3)CC2)cc1	-7%	0%	i	i
c1ccc(-c2ccc(CNc3nc(-c4ccccn4)nnc3-c3ccccc3)cc2)cc1	.	.	20µM*	.
Clc1ccc(Cl)c2sc(N3CCCC3)nc12	19%	7.1µM*	i	i
C=CS(=O)(=O)c1c2cc(OC)ccc2nc2ccc(OC)cc12	-42%	3.5µM*	.	i
CCOc1ccc2c(c1)-c1c(ssc1=S)C(C)(C)N2C(=O)CSC1=NCCS1	-1%	18%	i	i
Cc1c(C(=O)NCc2cccc([N+](=O)[O-])c2)sc(=O)n1Cc1ccc(F)cc1	10%	0%	i	i
Cc1ccc(NC(=O)Cc2nnc(SCC(=O)Nc3nncs3)n2C)c(C)c1	-2%	-9%	i	i
CCN(CC)S(=O)(=O)c1ccc(NC(=O)c2ccc(Cl)nc2)cc1	10%	11%	i	i
CN(C)c1nc(Nc2ccc(Cl)cc2)nc(OCC#N)n1	0%	11µM*	i	i
COc1ccc(-c2ccc(C(=O)NCc3ccc(N(C)C)cc3)c3occc23)c(C)c1	-1%	18µM*	i	i
CCCC(=O)N1CCN(c2nc3c(OC)ccc(Cl)c3s2)CC1	21%	20µM*	i	i
CC(C)Sc1cc(N2CCCC2)nc(-c2ccccc2Cl)n1	12%	14µM*	i	i
O=C(NNc1ccccc1F)c1ccccc1	8%	-17%[1.82 µM]	i	i
O=C(Cn1cnc2cc([N+](=O)[O-])ccc2c1=O)NCc1ccccc1	-3%	-5%[9.22 µM]	i	i
CCn1c(=NC(=O)CSC(C)=O)sc2cc(OC)ccc21	4%	14µM*	i	?
Cc1ccc(Nc2cc(C)c(O)c(C)c2)cc1	4%	13µM*	i	i
Cc1ccc(NC(=O)Nc2ccccc2C(=O)NCc2ccccc2)cc1	-4%	15%	i	i
Cc1ccc(S(=O)(=O)Nc2cc(=O)[nH]c(SCC(=O)Nc3ccccc3C(F)(F)F)n2)cc1	5%	-6%	i	i
COc1ccc(NC(=O)CN(C)C(=O)c2cccc(S(=O)(=O)N3CCN(c4ccc(F)cc4)CC3)c2)cc1	-2%	1%	22µM*	i
COc1ccc(-c2noc(C3CC(=O)N(c4ccc(C)c(F)c4)C3)n2)c(OC)c1 (stereo unspecified)	.	13µM*	?	i
COC(=O)N1C(=O)[C@](c2ccccc2)(C(C)C)N1C(=O)OC	7%	10µM*	i	i
Cc1ccc(C)c(NC(=S)NNc2ccc(F)cc2F)c1	-3%	13µM*	?	?
Cc1ccc(Cl)cc1N1CCN(C(=O)c2ccc(CS(=O)Cc3ccc(Cl)cc3)o2)CC1 (stereo unspecified)	?	20µM*	?	i
